Data from paper PMC11062922 (Nature Chemical Biology, 2023).
Read-outs that look alike come from different tables or passages of the source.

Test system: AURKA
Details: read-out: apparent Kd, n = 1

In the case of Lestaurtinib, the potency estimated from few doses (compound concentrations:100 nM and 1000 nM (sheet 'Lestaurtinib' of Supplementary Table 1),run:Lestaurtinib_02438_R2,Plate:MR008) is reported as 18.1 nM, the potency estimated from few doses (compound concentrations:100 nM and 1000 nM (sheet 'Lestaurtinib' of Supplementary Table 1),run:Lestaurtinib_02438_R3,Plate:MR008) is reported as 16.7 nM and the potency estimated from few doses (compound concentrations:100 nM and 1000 nM (sheet 'Lestaurtinib' of Supplementary Table 1),run:Lestaurtinib_02443_R1,Plate:MR009) is reported as 19 nM. For the same substance, the potency estimated from few doses (compound concentrations:100 nM and 1000 nM (sheet 'Lestaurtinib' of Supplementary Table 1),run:Lestaurtinib_02443_R3,Plate:MR009) was 22 nM, the potency estimated from few doses (compound concentrations:100 nM and 1000 nM (sheet 'Lestaurtinib' of Supplementary Table 1),run:Lestaurtinib_02473_R1,Plate:MR010) was 20 nM and the potency estimated from few doses (compound concentrations:100 nM and 1000 nM (sheet 'Lestaurtinib' of Supplementary Table 1),run:Lestaurtinib_02473_R3,Plate:MR010) was 16.1 nM. It also gave a potency estimated from few doses (compound concentrations:100 nM and 1000 nM (sheet 'Lestaurtinib' of Supplementary Table 1),run:Lestaurtinib_02482_R1,Plate:MR011) of 18.9 nM, a potency estimated from few doses (compound concentrations:100 nM and 1000 nM (sheet 'Lestaurtinib' of Supplementary Table 1),run:Lestaurtinib_02482_R2,Plate:MR011) of 19.3 nM and a potency estimated from few doses (compound concentrations:100 nM and 1000 nM (sheet 'Lestaurtinib' of Supplementary Table 1),run:Lestaurtinib_02487_R1,Plate:MR012) of 17.5 nM. The potency estimated from few doses (compound concentrations:100 nM and 1000 nM (sheet 'Lestaurtinib' of Supplementary Table 1),run:Lestaurtinib_02487_R3,Plate:MR012) was 24.8 nM, the potency estimated from few doses (compound concentrations:100 nM and 1000 nM (sheet 'Lestaurtinib' of Supplementary Table 1),run:Lestaurtinib_02496_R2,Plate:MR013) was 17.6 nM and the potency estimated from few doses (compound concentrations:100 nM and 1000 nM (sheet 'Lestaurtinib' of Supplementary Table 1),run:Lestaurtinib_02566_R2,Plate:MR014) was 21.1 nM. The potency estimated from few doses (compound concentrations:100 nM and 1000 nM (sheet 'Lestaurtinib' of Supplementary Table 1),run:Lestaurtinib_02572_R1,Plate:MR015) was 21.1 nM, the potency estimated from few doses (compound concentrations:100 nM and 1000 nM (sheet 'Lestaurtinib' of Supplementary Table 1),run:Lestaurtinib_02572_R3,Plate:MR015) was 17.9 nM and the potency estimated from few doses (compound concentrations:100 nM and 1000 nM (sheet 'Lestaurtinib' of Supplementary Table 1),run:Lestaurtinib_02577_R1,Plate:MR016) was 21.8 nM. The potency estimated from few doses (compound concentrations:100 nM and 1000 nM (sheet 'Lestaurtinib' of Supplementary Table 1),run:Lestaurtinib_02577_R2,Plate:MR016) was 21.1 nM, the potency estimated from few doses (compound concentrations:100 nM and 1000 nM (sheet 'Lestaurtinib' of Supplementary Table 1),run:Lestaurtinib_02577_R3,Plate:MR016) was 20.9 nM and the potency estimated from few doses (compound concentrations:100 nM and 1000 nM (sheet 'Lestaurtinib' of Supplementary Table 1),run:Lestaurtinib_02584_R1,Plate:MR017) was 21.8 nM. The potency estimated from few doses (compound concentrations:100 nM and 1000 nM (sheet 'Lestaurtinib' of Supplementary Table 1),run:Lestaurtinib_02584_R2,Plate:MR017) was 19.7 nM, the potency estimated from few doses (compound concentrations:100 nM and 1000 nM (sheet 'Lestaurtinib' of Supplementary Table 1),run:Lestaurtinib_02601_R1,Plate:MR018) was 21.1 nM and the potency estimated from few doses (compound concentrations:100 nM and 1000 nM (sheet 'Lestaurtinib' of Supplementary Table 1),run:Lestaurtinib_02601_R2,Plate:MR018) was 25.6 nM. It also gave a potency estimated from few doses (compound concentrations:100 nM and 1000 nM (sheet 'Lestaurtinib' of Supplementary Table 1),run:Lestaurtinib_02601_R3,Plate:MR018) of 21.7 nM, a potency estimated from few doses (compound concentrations:100 nM and 1000 nM (sheet 'Lestaurtinib' of Supplementary Table 1),run:Lestaurtinib_02606_R1,Plate:MR019) of 19.1 nM and a potency estimated from few doses (compound concentrations:100 nM and 1000 nM (sheet 'Lestaurtinib' of Supplementary Table 1),run:Lestaurtinib_02606_R2,Plate:MR019) of 20.8 nM. The potency estimated from few doses (compound concentrations:100 nM and 1000 nM (sheet 'Lestaurtinib' of Supplementary Table 1),run:Lestaurtinib_02606_R3,Plate:MR019) was 21.9 nM, the potency estimated from few doses (compound concentrations:100 nM and 1000 nM (sheet 'Lestaurtinib' of Supplementary Table 1),run:Lestaurtinib_02624_R1,Plate:MR020) was 17.5 nM and the potency estimated from few doses (compound concentrations:100 nM and 1000 nM (sheet 'Lestaurtinib' of Supplementary Table 1),run:Lestaurtinib_02624_R3,Plate:MR020) was 15.7 nM. For the same substance, the potency estimated from few doses (compound concentrations:100 nM and 1000 nM (sheet 'Lestaurtinib' of Supplementary Table 1),run:Lestaurtinib_02724_R2,Plate:MR021) was 21.3 nM, the potency estimated from few doses (compound concentrations:100 nM and 1000 nM (sheet 'Lestaurtinib' of Supplementary Table 1),run:Lestaurtinib_02741_R2,Plate:MR023) was 19.9 nM and the potency estimated from few doses (compound concentrations:100 nM and 1000 nM (sheet 'Lestaurtinib' of Supplementary Table 1),run:Lestaurtinib_02741_R3,Plate:MR023) was 23.2 nM. The potency estimated from few doses (compound concentrations:100 nM and 1000 nM (sheet 'Lestaurtinib' of Supplementary Table 1),run:Lestaurtinib_02748_R2,Plate:MR024) was 22.5 nM, the potency estimated from few doses (compound concentrations:100 nM and 1000 nM (sheet 'Lestaurtinib' of Supplementary Table 1),run:Lestaurtinib_02748_R3,Plate:MR024) was 22.2 nM and the potency estimated from few doses (compound concentrations:100 nM and 1000 nM (sheet 'Lestaurtinib' of Supplementary Table 1),run:Lestaurtinib_02752_R1,Plate:MR025) was 19 nM. The potency estimated from few doses (compound concentrations:100 nM and 1000 nM (sheet 'Lestaurtinib' of Supplementary Table 1),run:Lestaurtinib_02752_R2,Plate:MR025) was 16 nM, the potency estimated from few doses (compound concentrations:100 nM and 1000 nM (sheet 'Lestaurtinib' of Supplementary Table 1),run:Lestaurtinib_02752_R3,Plate:MR025) was 19.7 nM and the potency estimated from few doses (compound concentrations:100 nM and 1000 nM (sheet 'Lestaurtinib' of Supplementary Table 1),run:Lestaurtinib_02765_R2,Plate:MR026) was 23.1 nM. For the same substance, the potency estimated from few doses (compound concentrations:100 nM and 1000 nM (sheet 'Lestaurtinib' of Supplementary Table 1),run:Lestaurtinib_02766_R1,Plate:MR027) was 17.5 nM, the potency estimated from few doses (compound concentrations:100 nM and 1000 nM (sheet 'Lestaurtinib' of Supplementary Table 1),run:Lestaurtinib_02766_R2,Plate:MR027) was 17 nM and the potency estimated from few doses (compound concentrations:100 nM and 1000 nM (sheet 'Lestaurtinib' of Supplementary Table 1),run:Lestaurtinib_02766_R3,Plate:MR027) was 19.1 nM. It also gave a potency estimated from few doses (compound concentrations:100 nM and 1000 nM (sheet 'Lestaurtinib' of Supplementary Table 1),run:Lestaurtinib_02768_R1,Plate:MR028) of 20.8 nM, a potency estimated from few doses (compound concentrations:100 nM and 1000 nM (sheet 'Lestaurtinib' of Supplementary Table 1),run:Lestaurtinib_02768_R3,Plate:MR028) of 19.7 nM and a potency estimated from few doses (compound concentrations:100 nM and 1000 nM (sheet 'Lestaurtinib' of Supplementary Table 1),run:Lestaurtinib_02795_R3,Plate:MR022) of 60.5 nM.
